Active and inactive are the calls of the source. The calls were made as follows: active = hit-call score of the fitted dose curve at least 0.9, where 1 is the maximum; inactive = score below 0.9.
Legend:
[1] = biological target: CCAAT/enhancer-binding protein beta (Homo sapiens) (UniProt P17676); test: ATG_C_EBP_CIS: Attagene CIS-FACTORIAL HepG2 Assay for human CCAAT/Enhancer Binding Protein (C/EBP) beta (AID 2282927); settings: HepG2 Attagene cis-factorial transcription factor reporter; actives raise or lower the signal
Outline: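 HepG2 transiently transfected with multiplexed reporter units under cis-regulatory promoters reporting endogenous C/EBPb activity. After 24 h exposure, reporter mRNA assayed by RT-PCR, fluorescent labelling, HpaI digestion and capillary electrophoresis; bidirectional fitting versus DMSO.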

[2] = ATG_CMV_CIS: Attagene CIS-FACTORIAL HepG2 Assay for human CMV (Internal Marker) (AID 2282928); settings: HepG2 CMV promoter reporter, transcription factor profiling; actives raise or lower the signal;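 also: endpoint acts as a background internal control marker rather than a target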
Outline: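 CMV internal-marker background readout in transiently transfected HepG2 cells bearing cis-regulated reporter units. Reporter mRNA is measured 24 h after dosing by RT-PCR and capillary electrophoresis, with bidirectional fitting against DMSO.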

[3] = ATG_AP_1_CIS: Attagene CIS-FACTORIAL HepG2 Assay for human Activator Protein 1 (AP-1) (AID 2282931); settings: HepG2 Attagene cis-factorial AP-1 reporter mRNA; actives raise or lower the signal
Outline: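 After 24 h incubation with test chemical, RNA from transfected HepG2 cells was reverse-transcribed, amplified, fluorescently labelled and digested before capillary electrophoresis. Reporters were driven by cis-regulatory promoters; activity fitted bidirectionally versus DMSO.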

[4] = ATG_AP_2_CIS: Attagene CIS-FACTORIAL HepG2 Assay for human Activator Protein 2 (AP-2) (AID 2282932); settings: HepG2 AP-2 cis-reporter, Attagene transcription factor profiling; actives raise or lower the signal
Outline: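 HepG2 cells transiently transfected with cis-element reporter units and exposed for 24 h. Reporter mRNA measured by RT-PCR, FAM labelling, HpaI digestion and capillary electrophoresis. Changes in either direction fitted relative to DMSO.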

[5] = ATG_BRE_CIS: Attagene CIS-FACTORIAL HepG2 Assay for human Bone Morphogenetic Protein (BMP) Response Element (BRE) (AID 2282933); settings: HepG2 BMP response element reporter, Attagene transcription factor profiling; actives raise or lower the signal
Outline: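 A HepG2 multiplex reporter system measured inducible reporter mRNA 24 h post-dosing. Detection: RT-PCR, 6-FAM primer extension, HpaI digestion, capillary electrophoresis. Activity fitted bidirectionally relative to DMSO.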

[6] = ATG_E_Box_CIS: Attagene CIS-FACTORIAL HepG2 Assay for human Enhancer Box (E-box) (AID 2282936); settings: HepG2 E-box cis-reporter transcription, actives raise or lower the signal
Outline: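 HepG2 cells transiently transfected with multiplexed cis-element reporter units, dosed 24 h; reporter mRNA quantified by RT-PCR, 6-FAM labelling, HpaI digestion and capillary electrophoresis. E-box (USF1) signal fitted bidirectionally vs DMSO.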

[7] = ATG_M_61_CIS: Attagene CIS-FACTORIAL HepG2 Assay for M61 Transcription Factor (Internal Marker) (AID 2282937); settings: HepG2 Attagene CIS-FACTORIAL M61 internal marker reporter; actives raise or lower the signal
Outline: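 Using transiently transfected HepG2 liver cells, reporter transcript levels were assessed 24 h post-dosing by RT-PCR and capillary electrophoresis. Changes in either direction were fitted relative to DMSO controls.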

[8] = ATG_EGR_CIS: Attagene CIS-FACTORIAL HepG2 Assay for human Early Growth Response 1 (EGR1) (AID 2282938); settings: HepG2 Attagene CIS-FACTORIAL EGR reporter mRNA; actives raise or lower the signal
Outline: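 Fluorescent capillary-electrophoresis signal of reporter cDNA fragments serves as read-out. HepG2 cells bear transiently transfected cis-promoter reporter units and are exposed 24 h; gain- or loss-of-signal is fitted against DMSO.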

[9] = ATG_Ets_CIS: Attagene CIS-FACTORIAL HepG2 Assay for human Erythroblast Transformation Specific (ETS) (AID 2282941); settings: HepG2 ETS cis-reporter transcription, actives raise or lower the signal
Outline: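 HepG2 cells transfected with multiple cis-regulated reporter units measuring endogenous ETS-driven transcription, 24 h after dosing. Reporter mRNA quantified by RT-PCR with capillary electrophoresis; bidirectional fit relative to DMSO.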

[10] = ATG_FoxO_CIS: Attagene CIS-FACTORIAL HepG2 Assay for human Forkhead box O (FoxO) (AID 2282943); settings: HepG2 Attagene cis-reporter, FoxO element, mRNA; actives raise or lower the signal
Outline: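 HepG2 cells transiently transfected with cis-element-driven reporter units report endogenous FoxO activity. After 24 h chemical exposure, reporter mRNA quantified by RT-PCR, fluorescent labeling, HpaI digestion and capillary electrophoresis; bidirectional fit versus DMSO.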

[11] = ATG_GATA_CIS: Attagene CIS-FACTORIAL HepG2 Assay for human GATA Binding Protein (AID 2282944); settings: HepG2 GATA cis-element reporter, Attagene multiplex mRNA; actives raise or lower the signal
Outline: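 Transfected cis-reporter HepG2 cells were treated with chemicals for 24 hours. Total RNA was then converted to cDNA, amplified with reporter-specific primers and analysed by fluorescent capillary electrophoresis, using DMSO-treated wells as baseline.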

[12] = ATG_ISRE_CIS: Attagene CIS-FACTORIAL HepG2 Assay for human Interferon Regulatory Factor 1 (IRF1) binding to an Interferon-Stimulated Response Element (ISRE) (AID 2282948); settings: HepG2 ISRE cis-reporter (Attagene), mRNA transcription readout; actives raise or lower the signal
Outline: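 Transiently transfected HepG2 cells carrying cis-element reporter units, dosed 24 hours. Reporter mRNA quantified by RT-PCR, fluorescent primer extension, HpaI digestion and capillary electrophoresis. Bidirectional fitting relative to DMSO.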

[13] = ATG_M_06_CIS: Attagene CIS-FACTORIAL HepG2 Assay for M06 Transcription Factor (Internal Marker) (AID 2282950); settings: HepG2 Attagene CIS-FACTORIAL M06 internal marker reporter; actives raise or lower the signal
Outline: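 Cells (HepG2, transiently carrying cis-driven reporter units) receive chemical for 24 h before RNA isolation. Reporter cDNA is PCR-amplified, FAM-labelled by primer extension, HpaI-digested and sized on a capillary analyser.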

[14] = ATG_MRE_CIS: Attagene CIS-FACTORIAL HepG2 Assay for human Metal Responsive Element (MRE) (AID 2282954); settings: HepG2 MRE cis-reporter transcription, Attagene multiplex; actives raise or lower the signal
Outline: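 HepG2 cells transiently transfected with cis-element-driven reporter units; mRNA measured 24 h after dosing. Reporter transcripts quantified by RT-PCR, FAM labelling, HpaI digestion and capillary electrophoresis; bidirectional fit versus DMSO.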

[15] = biological target: Paired box protein Pax-6 (Homo sapiens) (UniProt P26367); test: ATG_Pax6_CIS: Attagene CIS-FACTORIAL HepG2 Assay for human Paired Box 6 (PAX6) (AID 2282956); settings: HepG2 CIS-FACTORIAL PAX6 reporter transcription, RNA readout; actives raise or lower the signal
Outline: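 HepG2 cells transiently transfected with cis-promoter-driven multiplexed reporter units sensing endogenous transcription factor activity; 24 h chemical exposure. Reporter mRNA quantified by RT-PCR, 6-FAM labelling, HpaI digestion and capillary electrophoresis; bidirectional fit versus DMSO baseline.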

[16] = biological target: Transcription factor Sp1 (Homo sapiens) (UniProt P08047); test: ATG_Sp1_CIS: Attagene CIS-FACTORIAL HepG2 Assay for human Specificity Protein 1 (Sp1) (AID 2282961); settings: HepG2 Sp1 cis-reporter transcription, actives raise or lower the signal
Outline: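 After transient transfection of HepG2 cells with cis-promoter reporter units and 24 h chemical treatment, reporter transcripts were quantified by RT-PCR and capillary electrophoresis fluorescence. Gain- and loss-of-signal fitted against DMSO.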

[17] = ATG_SREBP_CIS: Attagene CIS-FACTORIAL HepG2 Assay for human Sterol Regulatory Element Binding (SREBP) (AID 2282962); settings: HepG2 Attagene cis-factorial SREBP reporter, mRNA; actives raise or lower the signal
Outline: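 HepG2 cells transiently transfected with multiplexed cis-promoter reporter units sensing endogenous transcription factors; reporter mRNA measured 24 h after dosing by RT-PCR, 6-FAM labeling, HpaI digestion and capillary electrophoresis. Bidirectional fit versus DMSO.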

[18] = biological target: Signal transducer and activator of transcription 3 (Homo sapiens) (UniProt P40763); test: ATG_STAT3_CIS: Attagene CIS-FACTORIAL HepG2 Assay for human Signal Transducer and Activator of Transcription 3 (STAT3) (AID 2282963); settings: HepG2, Attagene cis-factorial STAT3 reporter transcription; actives raise or lower the signal
Outline: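 HepG2 cells transiently transfected with multiple cis-element-driven reporter units report endogenous transcription factor activity. After 24 h compound exposure, reporter mRNA is measured by RT-PCR, 6-FAM labelling, HpaI digestion and capillary electrophoresis. Fitted bidirectionally versus DMSO.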

[19] = ATG_TAL_CIS: Attagene CIS-FACTORIAL HepG2 Assay for human TAL Basal Promoter (AID 2282966); settings: HepG2 Attagene cis-factorial TAL promoter reporter; actives raise or lower the signal;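 also: background control endpoint measuring basal TAL promoter reporter mRNA not a specific factor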
Outline: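 RT-PCR plus capillary electrophoresis quantifies reporter mRNA induction in transiently transfected HepG2 cells after 24 h chemical treatment. DMSO serves as negative control and baseline for bidirectional fitting.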

[20] = biological target: X-box-binding protein 1 (Homo sapiens) (UniProt P17861); test: ATG_Xbp1_CIS: Attagene CIS-FACTORIAL HepG2 Assay for human X-box Binding Protein 1 (XBP1) (AID 2282972); settings: HepG2 XBP1 cis-element reporter, Attagene multiplex; actives raise or lower the signal
Outline: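 HepG2 cells transiently transfected with multiple cis-element reporter units report endogenous TF activity; 24 h exposure, then reporter mRNA measured by RT-PCR, 6-FAM labelling, HpaI digestion and capillary electrophoresis. Bidirectional fitting versus DMSO.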

Measured: AC50

Sequence of CCAAT/enhancer-binding protein beta (Homo sapiens) (P17676 whole entry, looked up): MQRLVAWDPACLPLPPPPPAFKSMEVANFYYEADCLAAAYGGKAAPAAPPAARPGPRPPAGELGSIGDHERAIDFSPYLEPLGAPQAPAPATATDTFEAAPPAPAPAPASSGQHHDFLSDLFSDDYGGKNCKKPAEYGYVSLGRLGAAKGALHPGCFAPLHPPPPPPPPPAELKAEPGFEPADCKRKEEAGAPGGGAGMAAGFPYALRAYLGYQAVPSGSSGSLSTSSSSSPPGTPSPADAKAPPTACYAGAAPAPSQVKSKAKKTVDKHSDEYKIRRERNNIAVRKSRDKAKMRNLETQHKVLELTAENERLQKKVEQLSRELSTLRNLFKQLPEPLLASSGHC
Sequence of Paired box protein Pax-6 (Homo sapiens) (P26367 whole entry, looked up): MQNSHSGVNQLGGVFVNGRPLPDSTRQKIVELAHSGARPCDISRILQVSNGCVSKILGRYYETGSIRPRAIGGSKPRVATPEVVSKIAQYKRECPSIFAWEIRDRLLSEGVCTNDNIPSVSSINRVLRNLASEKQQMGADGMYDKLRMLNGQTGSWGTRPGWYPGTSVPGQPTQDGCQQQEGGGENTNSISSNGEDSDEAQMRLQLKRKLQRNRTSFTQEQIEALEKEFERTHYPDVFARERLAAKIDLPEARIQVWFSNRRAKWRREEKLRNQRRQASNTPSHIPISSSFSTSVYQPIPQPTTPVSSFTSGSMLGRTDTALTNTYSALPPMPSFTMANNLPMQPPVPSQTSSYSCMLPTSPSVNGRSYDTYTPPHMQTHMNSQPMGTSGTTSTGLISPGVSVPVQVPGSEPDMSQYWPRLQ
Sequence of Signal transducer and activator of transcription 3 (Homo sapiens) (P40763 whole entry, looked up): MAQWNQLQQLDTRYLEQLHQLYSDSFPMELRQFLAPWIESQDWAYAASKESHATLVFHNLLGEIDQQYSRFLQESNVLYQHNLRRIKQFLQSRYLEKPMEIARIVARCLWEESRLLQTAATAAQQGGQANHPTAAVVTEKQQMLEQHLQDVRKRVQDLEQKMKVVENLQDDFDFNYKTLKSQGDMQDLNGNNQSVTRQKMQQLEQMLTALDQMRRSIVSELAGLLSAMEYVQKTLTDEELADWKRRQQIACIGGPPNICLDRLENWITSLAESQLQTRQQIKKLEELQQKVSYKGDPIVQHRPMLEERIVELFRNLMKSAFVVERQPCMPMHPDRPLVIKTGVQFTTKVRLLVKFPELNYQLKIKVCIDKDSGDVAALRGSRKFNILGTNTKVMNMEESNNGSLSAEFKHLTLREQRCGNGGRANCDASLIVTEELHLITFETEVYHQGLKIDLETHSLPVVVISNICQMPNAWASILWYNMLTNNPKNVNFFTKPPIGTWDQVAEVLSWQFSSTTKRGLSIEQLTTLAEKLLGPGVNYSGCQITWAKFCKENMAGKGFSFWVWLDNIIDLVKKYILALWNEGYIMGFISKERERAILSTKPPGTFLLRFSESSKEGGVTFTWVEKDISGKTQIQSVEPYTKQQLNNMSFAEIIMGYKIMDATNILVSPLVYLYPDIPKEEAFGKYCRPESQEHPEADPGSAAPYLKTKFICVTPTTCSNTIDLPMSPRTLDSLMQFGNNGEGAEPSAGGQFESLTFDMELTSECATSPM
Sequence of Transcription factor Sp1 (Homo sapiens) (P08047 whole entry, looked up): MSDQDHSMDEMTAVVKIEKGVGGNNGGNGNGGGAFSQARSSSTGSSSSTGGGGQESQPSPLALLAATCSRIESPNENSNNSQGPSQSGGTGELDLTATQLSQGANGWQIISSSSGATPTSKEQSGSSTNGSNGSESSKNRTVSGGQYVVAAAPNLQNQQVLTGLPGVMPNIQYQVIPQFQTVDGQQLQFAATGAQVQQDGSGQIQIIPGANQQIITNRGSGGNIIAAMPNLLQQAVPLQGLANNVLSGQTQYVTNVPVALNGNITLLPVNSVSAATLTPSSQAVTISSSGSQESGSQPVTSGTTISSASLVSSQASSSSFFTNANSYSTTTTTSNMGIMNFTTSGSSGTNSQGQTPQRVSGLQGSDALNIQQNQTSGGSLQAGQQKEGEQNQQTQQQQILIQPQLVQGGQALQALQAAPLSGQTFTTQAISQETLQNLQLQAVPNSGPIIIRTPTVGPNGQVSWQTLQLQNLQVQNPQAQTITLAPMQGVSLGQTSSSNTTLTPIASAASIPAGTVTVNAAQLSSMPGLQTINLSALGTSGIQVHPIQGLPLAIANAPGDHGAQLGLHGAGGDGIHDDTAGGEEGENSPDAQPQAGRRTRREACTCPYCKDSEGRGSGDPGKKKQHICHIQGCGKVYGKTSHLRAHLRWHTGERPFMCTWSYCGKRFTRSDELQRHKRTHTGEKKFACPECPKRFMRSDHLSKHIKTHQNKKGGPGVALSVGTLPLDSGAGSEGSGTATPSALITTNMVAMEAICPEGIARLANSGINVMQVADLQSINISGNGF
Sequence of X-box-binding protein 1 (Homo sapiens) (P17861 whole entry, looked up): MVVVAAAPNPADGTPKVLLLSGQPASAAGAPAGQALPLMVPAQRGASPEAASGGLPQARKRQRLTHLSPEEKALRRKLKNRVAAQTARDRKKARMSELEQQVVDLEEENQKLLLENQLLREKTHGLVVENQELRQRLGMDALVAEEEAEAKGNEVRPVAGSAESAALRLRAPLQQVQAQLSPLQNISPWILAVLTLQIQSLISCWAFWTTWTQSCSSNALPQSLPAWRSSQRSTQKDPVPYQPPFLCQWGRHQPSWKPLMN

O=C(Oc1ccccc1)c1ccccc1
inactive: all assays above

COC(=O)[C@]1(C)CCC[C@@]2(C)[C@H]1CC=C1C=C(C(C)C)CC[C@@H]12
active: [2] 100 µM | [3] 62.4 µM | [5] 100 µM | [11] 173 µM | [14] 66.1 µM | [19] 52.4 µM
inactive: all other assays above

CCCCCCOC(=O)CCCCCCCC(=O)OCCCCCC
inactive: all assays above

O=C(C1CCCCC1)N1CC(=O)N2CCc3ccccc3C2C1 (stereo not given)
inactive: all assays above

CC/C=C\CCCCCO
inactive: all assays above

CC(O)(P(=O)(O)O)P(=O)(O)O
inactive: all assays above

CCOc1ccc2c(c1)C(C)CC(C)(C)N2 (stereo not given)
inactive: all assays above

C=CC(C)(CCC=C(C)C)OC(=O)c1ccccc1 (stereo not given)
active: [2] 100 µM | [3] 127 µM | [14] 177 µM
inactive: all other assays above

CC1(C)S[C@@H]2[C@H](NC(=O)[C@H](N)c3ccccc3)C(=O)N2[C@H]1C(=O)O
inactive: all assays above

CC(=O)c1nccs1
inactive: all assays above

O=C(O)c1ccccc1C(=O)O
inactive: all assays above

C/C=C(\C)C(=O)OCC/C=C\CC
inactive: all assays above

C1=CCC=C1
inactive: all assays above

N#CCN(CC#N)CCN(CC#N)CC#N
inactive: all assays above

O=C(OCc1ccccc1)c1ccccc1
inactive: all assays above

Cc1ccccc1S(N)(=O)=O
inactive: all assays above

OCCN(CCO)c1cccc(Cl)c1
inactive: all assays above
